Measurements reported in the antibiotic and cytotoxicity screens of Wong et al. (2023).
Among all 39,000 compounds or so, about 3,300 (8.5%) were called active. What follows is part of a selection rich in actives, with near analogues and random picks from the rest.

What follows are compounds tested on HepG2 (assay: cytotoxicity call (relative viability < 0.9)). Conditions: 10 µM.

Structure (SMILES) | cytotoxicity call
COc1ccc(NC(=O)Nc2ccc3c(c2)C(=O)N([C@H](C)CO)C[C@@H](C)[C@H](CN(C)C(=O)NC2CCCCC2)OCCCC[C@H](C)O3)cc1 | inactive
CCC(=O)OC1C2CC3=C4CC(=O)OC(c5ccoc5)C4(C)CCC3C(C)(C2=O)C(CC(=O)OC)C1(C)C (centres undefined) | inactive
COc1ccc(NC(=O)Nc2ccc3c(c2)C(=O)N([C@H](C)CO)C[C@H](C)[C@H](CN(C)S(=O)(=O)c2ccc(C)cc2)OCCCC[C@@H](C)O3)cc1 | inactive
COC(=O)C[C@@H]1CC[C@@H]2[C@H](COC[C@H](O)CN2S(=O)(=O)c2ccccc2C)O1 | inactive
O=C1C(NS(=O)(=O)c2ccc(Br)cc2)=C(c2ccc(OC(F)(F)F)cc2)C(=O)c2ccccc21 | inactive
CN(C)CC(=O)N[C@@H]1CC[C@H](CCNC(=O)C2CC2)O[C@@H]1CO | inactive
C[C@@H]1CCCCO[C@H](CN(C)Cc2ccc(C(F)(F)F)cc2)[C@@H](C)CN([C@@H](C)CO)C(=O)c2cc(NC(=O)Nc3ccc4c(c3)OCO4)ccc2O1 | active
Cc1cc(C(=O)Nc2cccc3c2O[C@H](CN(C)C(=O)Nc2c(C)noc2C)[C@H](C)CN([C@H](C)CO)C3=O)n(C)n1 | inactive
COc1c2ccoc2cc2oc(=O)ccc12 | inactive
C[C@@H]1CN([C@@H](C)CO)S(=O)(=O)c2ccc(Br)cc2O[C@H]1CN(C)C(=O)c1ccccc1F | inactive
C[C@@H]1CCCCO[C@@H](CN(C)Cc2ccc(C(F)(F)F)cc2)[C@@H](C)CN([C@H](C)CO)C(=O)c2cc(N(C)C)ccc2O1 | inactive
c1ccc(-c2cc(-c3nc4ccccc4[nH]3)c3ccccc3n2)cc1 | inactive
C[C@H](CO)N1C[C@H](C)[C@H](CN(C)S(=O)(=O)c2cccs2)Oc2ccc(NC(=O)c3ccncc3)cc2C1=O | inactive
Cc1ccc(S(=O)(=O)Nc2ccc3c(c2)C(=O)N([C@@H](C)CO)C[C@H](C)[C@@H](CN(C)C(=O)Nc2cccc4ccccc24)O3)cc1 | inactive
C[C@@H]1CN([C@@H](C)CO)C(=O)Cc2cc(NC(=O)Nc3ccc(C(F)(F)F)cc3)ccc2O[C@@H]1CN(C)CC1CCCCC1 | active
NNC(=O)[C@@H](N)Cc1ccccc1 | inactive
C[C@H](CO)N1C[C@H](C)[C@@H](CN(C)S(=O)(=O)c2ccccc2)Oc2ncc(Br)cc2C1=O | inactive
C[C@@H]1CCCCO[C@@H](CN(C)C(=O)Nc2cccc3ccccc23)[C@H](C)CN([C@@H](C)CO)C(=O)c2cc(NS(=O)(=O)c3ccc(Cl)cc3)ccc2O1 | inactive
COCCOC(=O)N1C(=O)[C@@]2(c3cc(C#CCC(C(=O)OC)C(=O)OC)ccc31)[C@H](C(=O)Nc1nc3ccccc3s1)[C@H]1C(=O)O[C@H](c3ccccc3)[C@H](c3ccccc3)N1[C@@H]2c1ccccc1OCCO | inactive
C[C@@H]1CN([C@H](C)CO)C(=O)c2cc(NS(C)(=O)=O)ccc2O[C@H]1CN(C)C(=O)Nc1ccc2c(c1)OCO2 | inactive
COc1cc2ncnc(Nc3ccc(F)c(Cl)c3)c2cc1OCCCN1CCOCC1 | active
C[C@@H]1CN([C@H](C)CO)C(=O)c2c(c3ccccc3n2C)-c2ccccc2CO[C@H]1CN(C)Cc1ccccc1 | active

Structure (SMILES) | cytotoxicity call
C[C@H]1CN([C@@H](C)CO)C(=O)c2cc(C#CC(C)(C)O)cnc2O[C@@H]1CN(C)C(=O)CN(C)C | inactive
Cc1ccc(S(=O)(=O)N(C)C[C@@H]2Oc3ccc(NS(=O)(=O)c4ccccc4)cc3C(=O)N([C@H](C)CO)C[C@@H]2C)cc1 | inactive
C[C@H](CO)N1C[C@H](C)[C@@H](CN(C)Cc2cccc3c2OCCCO3)OCc2cn(nn2)CCCC1=O | inactive
COc1ccc(C#Cc2cnc3c(c2)C(=O)N([C@H](C)CO)C[C@H](C)[C@H](CN(C)C(=O)NC(C)C)O3)cc1OC | inactive
C[C@@H]1CN([C@H](C)CO)C(=O)c2cc(NC(=O)Nc3ccc(C(F)(F)F)cc3)ccc2O[C@H]1CN(C)S(=O)(=O)c1ccc(Cl)cc1 | active
C[C@@H]1CN([C@@H](C)CO)C(=O)c2cccc(NC(=O)CCCCCC(=O)Nc3ccccc3N)c2O[C@H]1CN(C)C(=O)Nc1ccc(C(F)(F)F)cc1 | inactive
C=CCN(Cc1ccccc1)C(=O)[C@@H]1N(c2c(Cl)cccc2CO)C(=O)[C@@H]2[C@H](C(=O)O)[C@@H]3C=C[C@@]21O3 | inactive
Cc1cc(C(=O)Nc2cccc3c2O[C@@H](CN(C)Cc2ccncc2)[C@H](C)CN([C@H](C)CO)C3=O)n(C)n1 | inactive
Cc1noc(C)c1NC(=O)Nc1ccc2c(c1)C(=O)N([C@H](C)CO)C[C@H](C)[C@H](CN(C)Cc1ccc(C(=O)Nc3ccccc3N)cc1)OCCCC[C@@H](C)O2 | inactive
Cc1ccc([C@@H](N)c2ccncc2)cc1 | inactive
CO[C@@H]1[C@H](O[P@@](=O)(OC[C@H]2O[C@@H](n3cnc4c(N)ncnc43)C[C@@H]2O)SCOC(=O)OC(C)C)[C@@H](CO)O[C@H]1n1ccc(=O)[nH]c1=O | inactive
C[C@@H]1CCCCO[C@@H](CN(C)C(=O)Cc2ccccc2)[C@@H](C)CN([C@H](C)CO)C(=O)c2cc(NC(=O)NC3CCCCC3)ccc2O1 | inactive
C[C@@H]1CN([C@@H](C)CO)C(=O)c2cccc(NC(=O)Nc3ccc(F)cc3)c2O[C@H]1CN(C)Cc1ccc(Cl)c(Cl)c1 | active
CCCNC(=O)c1cc2c(c(-c3cccc(-c4ccc(F)cc4)c3)n1)[C@H](CCO)N([S@@](=O)C(C)(C)C)C2 | inactive
C[C@H](CO)N1C[C@H](C)[C@H](CN(C)S(=O)(=O)c2ccc(Cl)cc2)OCCCC[C@H](C)Oc2ccc(NC(=O)Nc3ccc(C(F)(F)F)cc3)cc2C1=O | active
CC(=O)Oc1ccc(C(c2ccc(OC(C)=O)cc2)c2ccccn2)cc1 | inactive
COc1cccc(-c2ccc3c(c2)O[C@@H](CN(C)Cc2cncnc2)[C@@H](C)CN([C@@H](C)CO)S3(=O)=O)c1 | inactive
C[C@H](CO)N1C[C@H](C)[C@H](CN(C)Cc2ccc(Cl)c(Cl)c2)Oc2ccc(NC(=O)Nc3ccccc3)cc2CC1=O | active
O=C(N[C@@H](c1ccccc1)c1ccc2ccccc2n1)C1CCN(Cc2ccc(Oc3ccccc3)cc2)CC1 | inactive
CN(C)CCOC(c1ccc(Cl)cc1)c1ccccn1.O=C(O)C=CC(=O)O (centres undefined) | inactive
C[C@@H]1CN([C@H](C)CO)C(=O)Cc2cc(NC(=O)NC3CCCCC3)ccc2O[C@H]1CN(C)S(C)(=O)=O | inactive
O=c1[nH]c(=O)c2[nH]c(=O)[nH]c2[nH]1 | inactive

Structure (SMILES) | cytotoxicity call
C[C@H](CO)N1C[C@H](C)[C@H](CN(C)C(=O)Nc2ccc3c(c2)OCO3)Oc2ccc(NS(=O)(=O)c3cn(C)cn3)cc2CC1=O | inactive
C[C@H]1CN([C@@H](C)CO)C(=O)c2cc(C#CCN(C)C)cnc2O[C@H]1CN(C)S(=O)(=O)c1cn(C)cn1 | inactive
C[C@@H]1CCCCO[C@H](CN(C)C(=O)C2CCCCC2)[C@@H](C)CN([C@H](C)CO)C(=O)c2cc(NC(=O)Nc3ccc(F)cc3)ccc2O1 | inactive
C[C@H]1COC(=O)[C@@H](Cc2ccc(F)cc2)CCC=CC[C@@H](CC(=O)N[C@H](CO)Cc2ccccc2)C(=O)N1 | inactive
COC(=O)c1cccc(C(=O)OC)n1 | inactive
Cl.NC[C@H](N)C(=O)O | inactive
COc1ccc(S(=O)(=O)Nc2ccc3c(c2)C(=O)N([C@@H](C)CO)C[C@@H](C)[C@H](CN(C)Cc2ccc(Cl)c(Cl)c2)O3)cc1 | active
C[C@@H]1CCCCO[C@@H](CN(C)C(=O)c2ccncc2)[C@H](C)CN([C@H](C)CO)C(=O)c2cc(NC(=O)NC3CCCCC3)ccc2O1 | inactive
COc1ccc(S(=O)(=O)Nc2ccc3c(c2)[C@@H]2C[C@H](CC(=O)NCC4CC4)O[C@H](CO)[C@@H]2O3)cc1 | inactive
COc1ccc(S(=O)(=O)Nc2ccc3c(c2)C(=O)N([C@@H](C)CO)C[C@@H](C)[C@@H](CN(C)C(=O)Nc2cccc4ccccc24)O3)cc1 | inactive
C[C@@H]1CN([C@H](C)CO)C(=O)c2cc(NC(=O)Cc3ccccc3)ccc2O[C@H]1CN(C)S(=O)(=O)c1ccccc1 | inactive
Cc1cccc(-n2cc(CN)cn2)c1 | inactive
C=CC(=O)Nc1cccc(Nc2nc(Nc3ccc(NC4CN(CCF)C4)cc3OC)ncc2C(F)(F)F)c1 | active
COc1ccc(NC(=O)Nc2ccc3c(c2)C(=O)N([C@@H](C)CO)C[C@H](C)[C@H](CN(C)C(=O)Nc2cccc4ccccc24)O3)cc1 | active
C=CC[C@H](CC(=O)N(CCO)Cc1ccccc1)C(=O)N[C@H](COC(=O)[C@@H](CC=C)Cc1ccc(F)cc1)Cc1c[nH]c2ccccc12 | inactive
O=C1O[C@H](c2ccccc2)[C@H](c2ccccc2)N2[C@H]1[C@@H](C(=O)NC[C@@H](O)c1ccccc1)[C@]1(C(=O)Nc3ccc(C#CC4=CCCCC4)cc31)[C@H]2c1ccccc1OCCO | active
O=C(O)c1cnns1 | inactive
C[C@@H]1CCCCO[C@@H](CN(C)Cc2ccncc2)[C@H](C)CN([C@@H](C)CO)C(=O)c2cc(NC(=O)Nc3ccccc3)ccc2O1 | inactive
CCOC(=O)N(C)C[C@@H]1OCc2cn(nn2)CCCC(=O)N([C@H](C)CO)C[C@@H]1C | inactive
COCCOC(=O)N1C(=O)[C@@]2(c3cc(C#CC4=CCCCC4)ccc31)[C@H](C(=O)N1CCc3cc(OC)c(OC)cc3C1)[C@H]1C(=O)O[C@H](c3ccccc3)[C@H](c3ccccc3)N1[C@@H]2c1ccc(O)cc1 | inactive
C[C@H]1CCCCO[C@@H](CN(C)C(=O)Nc2cccc3ccccc23)[C@@H](C)CN([C@@H](C)CO)C(=O)c2cc(NS(=O)(=O)c3ccccc3)ccc2O1 | inactive
CC/N=C1\S[C@@H](CC(=O)NC)C(=O)N1CC | inactive
